Data on 31 molecules can be found in PubChem BioAssay (NCATS).

Molecules are shown by their SMILES. Active and inactive are the calls of the source. The rule behind the calls is not given here. Numbered stars: 1 amine (or outer) side, 2 acyl side, 3 side chain; on linkers, the order of the positions; unused ones are H or OH. Bridge positions count the residues as written; N and C are the ends. Square brackets hold non-standard residues; d marks the D form. Peptide text beside a SMILES is read from it. I, II: the chains in the order shown. ξ: configuration not given here. Actinocin(9to1) = Cc1c2oc3c(C)ccc(C(=O)[*:1])c3nc-2c(C(=O)[*:2])c(N)c1=O; ξNMeV = CNC(C(=O)O)C(C)C; ξV = CC(C)C(N)C(=O)O; Sar = CNCC(=O)O
Potency is the fitted concentration of half-maximal effect.

The assay is described as follows: Immunotoxin (HA22) sensitization/mitigation study. Vehicle arm (PBS) (AID 1159510). The note with it: cancer cells viability with PBS vehicle (HA22 study); series mostly up to 46.1 µM.
Consider `Cc1c2oc3c(C)ccc(C(=O)N[C@@H]4C(=O)NC(C(C)C)C(=O)N5CCC[C@H]5C(=O)N(C)CC(=O)N(C)C(C(C)C)C(=O)O[C@@H]4C)c3nc-2c(C(=O)N[C@@H]2C(=O)NC(C(C)C)C(=O)N3CCC[C@H]3C(=O)N(C)CC(=O)N(C)C(C(C)C)C(=O)O[C@@H]2C)c(N)c1=O` (stereo partly specified) (I: T[ξV]P[Sar][ξNMeV] / II: T[ξV]P[Sar][ξNMeV]; ester I:1-I:C, II:1-II:C; linker I:N-II:N via Actinocin(9to1)), for which the Potency is 0.0332 µM [activator] (active). In the case of `CCc1cc(-c2n[nH]c(C)c2-c2ccc3c(c2)OCCO3)c(O)cc1O` it was 16.6 µM (active); in that of `Cc1cc(Nc2nc(N[C@@H](C)c3ncc(F)cn3)ncc2Cl)n[nH]1`, “inactive”; in that of `CCC=CC[C@H]1C(=O)CC[C@@H]1CC(=O)OC`, “inactive”. In the case of `CC(C)c1ccccc1Cc1cc(C(=O)Nc2ccc(S(=O)(=O)c3ccccc3C(C)(C)C)cc2)c(O)c(O)c1O` it was 0.743 µM (active); in that of `CN1CC[C@@H](c2c(O)cc(O)c3c(=O)cc(-c4ccccc4Cl)oc23)[C@@H](O)C1`, 0.0166 µM (active). In the case of `Nc1ccc(C(=O)c2cc3c(ccc4ccccc43)[nH]2)cc1` it was 0.743 µM (active). Consider `COc1cc2ncnc(-n3nc(-c4ccccn4)nc3N)c2cc1OC`, for which the Potency is 3.72 µM (active). As for `COc1cc2c(cc1OC)CC(=O)N(CCCN(C)C[C@H]1Cc3cc(OC)c(OC)cc31)CC2`, the Potency entry was “inactive”.

In the case of `CO[C@H]1C=CC=C(C)C(=O)NC2=CC(=O)C(NCCN(C)C)=C(C[C@@H](C)C[C@H](OC)[C@@H](O)[C@@H](C)C=C(C)[C@@H]1OC(N)=O)C2=O`, the Potency is 0.0059 µM (active).

As for `Fc1cc(-c2cccc3ncc(-c4cnn(C5CCNCC5)c4)nc23)cc(F)c1CN1CCOCC1`, the Potency was 23.5 µM (active). As to `CC(C)[C@H](CO)Nc1nc(Nc2ccc(C(=O)O)c(Cl)c2)c2ncn(C(C)C)c2n1`, the Potency result was “inactive”.

Take `COc1nc(-c2ccc3c(c2)OCO3)n(-c2ccc(NC(=O)CSc3ccccc3)cc2)n1`: the Potency is 20.9 µM (active).

On to `CNc1nccc(-c2cccnc2Oc2cc(C(=O)Nc3cccc(C(F)(F)F)c3)ccc2C)n1`, for which the Potency was 14.8 µM (active). Regarding `COc1cccc2cc(-c3nc(C4CCC(C(=O)O)CC4)n4ncnc(N)c34)[nH]c12` (stereo unspecified), the Potency was 6.62 µM (active). Take `Cc1ccc(-c2ncn(-c3ccc(Nc4nccc(-c5cccc(N6CCOCC6)c5)n4)cc3)n2)cn1`: the Potency is 0.0264 µM (active). As to `CCOc1ccn(-c2ccc(F)cc2)c(=O)c1C(=O)Nc1ccc(Oc2ccnc(N)c2Cl)c(F)c1`, the Potency was 18.7 µM (active). In the case of `CC(NCc1ccc2c(c1)nc(NC(=O)c1ccc(-c3cn[nH]c3)s1)n2CC(C)(C)O)C(C)(C)C` (stereo unspecified) it was 0.0469 µM (active); in that of `O=C(O)[C@H](Cc1c[nH]c2ccccc12)N1C(=O)c2ccccc2C1=O`, “inactive”; in that of `NC(=O)c1ccc(-c2nc(-c3ccc4c(c3)OCO4)c(-c3ccccn3)[nH]2)cc1`, “inactive”. In the case of `S=C(NCc1ccc2c(c1)OCO2)N1CCN(c2ncnc3c2oc2ccccc23)CC1` it was 18.7 µM (active); in that of `CCC1(Cc2ccc(N)cc2)CCC(=O)NC1=O` (stereo unspecified), “inactive”.

Regarding `Cc1cc(-c2ccc(CC(=O)Nc3ccc(-c4cccnc4)cc3)cc2)ccn1`, the Potency was 18.7 µM (active).

On to `COC(=O)Nc1ccc(-c2nc(N3CCOCC3)c3cnn(C4CCN(C(=O)OC)CC4)c3n2)cc1`, for which the Potency was 16.6 µM (active).

Consider `CC(=O)OCCN1C(=O)c2c(C)nc3ccc(S(=O)(=O)N4CCOCC4)cc3c2C1=O`, for which the Potency result was “inactive”. In the case of `CC(C)c1ccc2c(c1)c(SC(C)(C)C)c(CC(C)(C)C(=O)O)n2Cc1ccc(Cl)cc1` it was 13.2 µM (active); in that of `CC(C)C[C@@H](C(=O)N[C@H](C(=O)OC1CCCC1)c1ccccc1)[C@H](O)C(=O)NO`, 23.5 µM (active). `OCCC#Cc1nc(-c2ccc(F)cc2)c(-c2ccncc2)n1CCCc1ccccc1`: the Potency was 23.5 µM (active). The value for `CC[C@@H](C(=O)O)C1CC[C@H](C)C([C@@H](C)[C@H](O)[C@H](C)C(=O)[C@H](CC)C2O[C@]3(C=C[C@@H](O)[C@]4(CC[C@@](C)(C5CC[C@](O)(CC)[C@H](C)O5)O4)O3)[C@H](C)C[C@@H]2C)O1` (stereo partly specified) was 0.0418 µM (active); that for `CC[C@@H](C)[C@H](NC(=O)[C@H](CC1CCCCC1)NC(=O)c1ccno1)C(=O)N1CCC2(CCc3ccccc32)CC1` was “inactive”. In the case of `CC(C)(C(=O)NCC(F)(F)C(F)(F)F)C(=O)N[C@@H]1C(=O)Nc2ccccc2-c2ccccc21` it was “inactive”.
